# Results as given in PubChem BioAssay AID493152 (Sanford-Burnham Center for Chemical Genomics, 2011).
# The other results are listed elsewhere or left out. Active and inactive are the calls of the source.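 How the source made its calls: active means inhibition reaching a set limit in any replicate at 20 µM, the limit being 80% of the first screen's; inactive means the rest.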
# Target: DNA dC->dU-editing enzyme APOBEC-3G (Homo sapiens) (UniProt Q9HC16)
# Experiment: APOBEC3G deaminase inhibitor retest, confirmation, biochemical, fluorescence, single-stranded DNA substrate, single concentration (AID 493152)
# Conditions: recombinant A3G ssDNA deaminase, UDG/FAM-TAMRA fluorescence; at 20 µM; hits give high values
# DNA dC->dU-editing enzyme APOBEC-3G (Homo sapiens), sequence (Q9HC16 whole entry, looked up): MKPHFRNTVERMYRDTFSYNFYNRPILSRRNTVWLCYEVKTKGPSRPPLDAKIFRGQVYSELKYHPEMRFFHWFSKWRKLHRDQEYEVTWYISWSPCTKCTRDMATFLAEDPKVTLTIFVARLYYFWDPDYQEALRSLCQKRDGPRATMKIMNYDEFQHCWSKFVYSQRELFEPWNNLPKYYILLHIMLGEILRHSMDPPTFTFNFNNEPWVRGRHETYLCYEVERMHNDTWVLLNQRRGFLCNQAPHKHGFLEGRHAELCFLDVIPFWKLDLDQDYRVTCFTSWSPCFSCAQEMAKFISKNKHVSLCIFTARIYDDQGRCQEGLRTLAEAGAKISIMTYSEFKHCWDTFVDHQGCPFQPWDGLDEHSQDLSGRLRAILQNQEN
row,Structure (SMILES),inhibition
1,S=c1[nH]ccn1-c1ccc(Cl)cc1,74% (active)
2,O=C(Cn1cnc([N+](=O)[O-])n1)NCCc1ccccc1,11.3% (active)
3,CCn1c(CN2C(=O)CSc3ccccc32)n[nH]c1=S,23.9% (inactive)
4,CC(=O)N(C1=C(Cl)C(=O)c2ccccc2C1=O)c1ccc(C(=O)O)cc1,99.2% (active)
5,S=c1[nH]nc(-c2ccco2)n1/N=C/c1ccccc1,-3.73% (active)
6,COc1ccc(N2C(=O)CC(Sc3n[nH]c(-c4ccc(C)cc4)n3)C2=O)cc1 (centres undefined),46% (active)
7,CCOc1ccc(NC(=O)Nc2cc(C)on2)cc1,0.05% (inactive)
8,S=c1[nH]nc(-c2cc(-c3ccccc3)n[nH]2)n1/N=C/c1c2ccccc2cc2ccccc12,8.05% (inactive)
9,S=c1[nH]nc(-c2ccncc2)n1/N=C/c1ccccc1Cl,95.7% (active)
10,Cc1noc(C)c1CSc1nc2cc(S(=O)(=O)N3CCOCC3)ccc2o1,71.6% (active)
11,S=c1[nH]nc(-c2ccc(Cl)cc2)n1CC1CCCO1 (centres undefined),55.9% (active)
12,Cc1nc([N+](=O)[O-])nn1C12CC3CC(CC(Br)(C3)C1)C2,50.8% (active)
13,COCc1c(N)c(C)nc(Cl)c1C#N,84.5% (active)
14,Cc1cc(C)c2c(-c3ccc(F)cc3)c(C#N)c(=O)n(C)c2n1,-1.37% (inactive)
15,CCOC(=O)c1sc(=S)n2c1[nH]c(=O)c1ccc(C(=O)OC)cc12,7.15% (inactive)
16,COc1ccc(OCc2n[nH]c(=S)n2N)cc1,56.2% (active)
17,COc1ccc(OCc2nnc3n2N=C(c2ccccc2)C(CC(=O)O)S3)cc1 (centres undefined),27.3% (active)
18,O=C1CC(Sc2ncn[nH]2)C(=O)N1c1ccccc1 (centres undefined),40.4% (active)
19,O=c1[nH]c2ccccc2n2c(-c3ccccc3)nnc12,26% (active)
20,COc1ccc2[nH]c(=S)cc(C)c2c1,74.7% (active)
21,Cc1ccc(NC(=O)c2sc3nc(N)c(C#N)cc3c2N)cc1,-7.68% (inactive)
22,S=c1[nH]nc(NCCc2ccccc2)s1,81.5% (active)
23,COC(=O)c1cccc(-n2[nH]nnc2=S)c1,-14.5% (inactive)
24,Cc1ccc(S(=O)(=O)N(C)CC(=O)NCCc2c[nH]c3ccccc23)cc1,4.16% (inactive)
